Reference: the supplement of paper PMC9446081
± gives the standard deviation of the averaged measurements.

target: Guanlyate kinase (UniProt Q0TBG1); experiment: relative enzymatic activity vs untreated control (fraction); higher = less inhibition; details: 100 µM; incubation time: 2 h at 37 C
Protocol: (§1)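 In vitro enzymatic inhibition assays (ProFoldin kits) for 12 purified essential E. coli enzymes or complexes, each treated with 218 active antibacterial compounds at 100 µM for 2 h at 37°C. Read-outs were fluorescence or absorbance (phosphate detection, dye binding), converted to activity via standard curves and expressed relative to untreated DMSO controls.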

Sequence of Guanlyate kinase (Q0TBG1 whole entry): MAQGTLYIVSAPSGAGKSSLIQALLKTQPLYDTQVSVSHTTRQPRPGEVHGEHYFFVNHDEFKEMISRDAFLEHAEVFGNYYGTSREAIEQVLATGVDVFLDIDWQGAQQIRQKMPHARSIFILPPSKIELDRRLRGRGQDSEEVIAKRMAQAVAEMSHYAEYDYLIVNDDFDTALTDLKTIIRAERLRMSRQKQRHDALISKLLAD

In order of falling relative enzymatic activity:
1. Cc1nnc(SCC2=C(C(=O)[O-])N3C(=O)C(NC(=O)Cn4cnnn4)C3SC2)s1.[Na+] (stereo not drawn)  1.13 ± 0.052
2. CN(C)C1C(O)=C(C(N)=O)C(=O)C2(O)C(O)=C3C(=O)c4c(O)cccc4C(C)(O)C3CC12.Cl (stereo not drawn)  1.05 ± 0.046
3. C[C@H]1[C@H](NC(=O)/C(=N\OC(C)(C)C(=O)O)c2csc(N)n2)C(=O)N1S(=O)(=O)O  1.04 ± 0.021
4. O=c1[nH]c(=O)n(C2CC(O)C(CO)O2)cc1F (stereo not drawn)  1.03 ± 0.036
5. CNC1C(OC2C(OC3C(O)C(O)C(NC(=N)N)C(O)C3NC(=N)N)OC(C)C2(O)CO)OC(CO)C(O)C1O.O=S(=O)(O)O (stereo not drawn)  1.02 ± 0.063
6. COC1(NC(=O)C(C(=O)[O-])c2ccc(O)cc2)C(=O)N2C(C(=O)[O-])=C(CSc3nnnn3C)COC21.[Na+].[Na+] (stereo not drawn)  1.02 ± 0.11
7. CON=C(C(=O)NC1C(=O)N2C(C(=O)O)=C(C[N+]3(C)CCCC3)CSC12)c1csc(N)n1.[Cl-] (stereo not drawn)  1.02 ± 0.026
8. CCC=C(C(=O)NC1C(=O)N2C(C(=O)OCOC(=O)C(C)(C)C)=C(COC(N)=O)CSC12)c1csc(N)n1.Cl (stereo not drawn)  1.02 ± 0.098
9. O=C1OC(=O)[C@H]2[C@@H]1[C@H]1CC[C@H]2O1  1.01 ± 0.066
10. COc1cc(Cc2cnc(N)nc2N)cc(OC)c1OC  1.01 ± 0.05
11. NCCONC(=O)[C@@H]1CC[C@@H]2CN1C(=O)N2OS(=O)(=O)O  1.01 ± 0.12
12. CC(NCCCc1cccc(C(F)(F)F)c1)c1cccc2ccccc12.Cl (stereo not drawn)  1.01 ± 0.032
13. CCn1cc(C(=O)O)c(=O)c2cc(F)c(N3CCNC(C)C3)c(F)c21.Cl (stereo not drawn)  1 ± 0.097
14. NCC1OC(OC2C(N)CC(N)C(OC3OC(CO)C(O)C(N)C3O)C2O)C(N)CC1O (stereo not drawn)  1 ± 0.013
15. COc1ccc(Cc2cnc(N)nc2N)cc1OC  0.993 ± 0.039
16. CCOC(=O)OC(C)OC(=O)C1N2C(=O)C(NC(=O)C(N)c3ccccc3)C2SC1(C)C.Cl (stereo not drawn)  0.975 ± 0.026
17. CC(O)C1C(=O)N2C(C(=O)O)=C(SC3CNC(C(=O)N(C)C)C3)C(C)C12 (stereo not drawn)  0.973 ± 0.11
18. CC[C@H]1OC(=O)C[C@@H](O)[C@H](C)[C@@H](O[C@@H]2O[C@H](C)C[C@H](N(C)C)[C@H]2O)[C@@H](CC=O)C[C@@H](C)C(=O)/C=C/[C@]2(C)O[C@H]2[C@@H]1C  0.968 ± 0.11
19. CC(N)O.Cc1cc(CC(C)CC(C)(C)C)n(O)c(=O)c1 (stereo not drawn)  0.963 ± 0.12
20. CN1CCN(c2c(F)cc3c(=O)c(C(=O)O)cn4c3c2OCN4C)CC1  0.958 ± 0.14
21. Cc1cc(=O)c(C(=O)N[C@@H](C(=O)N[C@@H]2C(=O)N3C(C(=O)O)=C(CSc4nnnn4C)CS[C@H]23)c2ccc(O)cc2)c[nH]1  0.946 ± 0.015
22. N[C@@H](C(=O)N[C@@H]1C(=O)N2C(C(=O)O)=C(Cl)CC[C@H]12)c1ccccc1  0.943 ± 0.061
23. Cn1nnnc1SCC1=C(C(=O)[O-])N2C(=O)C(NC(=O)C(O)c3ccccc3)C2SC1.[Na+] (stereo not drawn)  0.942 ± 0.17
24. CC1(C)S[C@@H]2[C@H](NC(=O)[C@H](NC(=O)N3CCNC3=O)c3ccccc3)C(=O)N2[C@H]1C(=O)O  0.935 ± 0.03
25. O=C(O)c1cn(C2CC2)c2cc(N3CCNCC3)c(F)cc2c1=O  0.932 ± 0.065
26. Nc1nc(C(=CCC(=O)O)C(=O)NC2C(=O)N3C(C(=O)O)=CCSC23)cs1 (stereo not drawn)  0.901 ± 0.03
27. COc1cc2c(cc1OC)C(=O)C(CC1CCN(Cc3ccccc3)CC1)C2.Cl (stereo not drawn)  0.892 ± 0.1
28. CO/N=C(\C(=O)N[C@@H]1C(=O)N2C(C(=O)O)=C(CSc3nnnn3C)CS[C@H]12)c1csc(N)n1  0.883 ± 0.091
29. Nc1nc(/C(=N/O)C(=O)N[C@@H]2C(=O)N3C(C(=O)O)=C(/C=C4\CCN([C@@H]5CCNC5)C4=O)CS[C@H]23)ns1  0.881 ± 0.12
30. N[C@@H](C(=O)N[C@@H]1C(=O)N2C(C(=O)O)=C(Cl)CS[C@H]12)c1ccccc1  0.87 ± 0.074
31. Cc1cn(C2CC(N=[N+]=[N-])C(CO)O2)c(=O)[nH]c1=O (stereo not drawn)  0.865 ± 0.097
32. CC(=O)On1cc(F)c(=O)[nH]c1=O  0.859 ± 0.015
33. CO/N=C(\C(=O)N[C@@H]1C(=O)N2C(C(=O)O)=C(C)CS[C@H]12)c1csc(N)n1  0.836 ± 0.015
34. CCN1CCN(C(=O)NC(C(=O)NC2C(=O)N3C(C(=O)O)=C(CSc4nnnn4C)CSC23)c2ccc(O)cc2)C(=O)C1=O (stereo not drawn)  0.828 ± 0.076
35. CON=C(C(=O)NC1C(=O)N2C(C(=O)OCOC(=O)C(C)(C)C)=C(C=Cc3scnc3C)CSC12)c1csc(N)n1 (stereo not drawn)  0.794 ± 0.14
36. NC(=O)N/N=C/c1ccc([N+](=O)[O-])o1  0.751 ± 0.048
37. CN(C)c1ccc(O)c2c1CC1CC3C(N(C)C)C(O)=C(C(N)=O)C(=O)C3(O)C(O)=C1C2=O.Cl (stereo not drawn)  0.577 ± 0.027
38. C=C1c2cccc(O)c2C(=O)C2=C(O)C3(O)C(=O)C(C(N)=O)=C(O)C(N(C)C)C3C(O)C12.Cl (stereo not drawn)  0.376 ± 0.018
39. Nc1c2ccccc2nc2ccccc12  0.3108 ± 0.001

target: MurA (UniProt Q3YX52); experiment: as above; details: 100 µM; incubation time: 2 h at 37 C
Sequence (Q3YX52 whole entry): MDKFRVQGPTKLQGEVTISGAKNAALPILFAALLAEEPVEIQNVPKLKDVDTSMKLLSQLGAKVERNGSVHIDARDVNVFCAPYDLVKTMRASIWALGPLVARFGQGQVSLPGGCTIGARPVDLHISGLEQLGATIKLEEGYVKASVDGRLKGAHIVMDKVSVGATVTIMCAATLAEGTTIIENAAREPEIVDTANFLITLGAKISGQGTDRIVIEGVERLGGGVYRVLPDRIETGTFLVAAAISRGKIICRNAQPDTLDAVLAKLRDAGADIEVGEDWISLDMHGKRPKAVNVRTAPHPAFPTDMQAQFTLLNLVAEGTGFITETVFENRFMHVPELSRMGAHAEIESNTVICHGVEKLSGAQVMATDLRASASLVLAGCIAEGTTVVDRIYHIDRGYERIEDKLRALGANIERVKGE
Protocol: as §1

In order of rising relative enzymatic activity:
1. Nc1nc(C(=CCC(=O)O)C(=O)NC2C(=O)N3C(C(=O)O)=CCSC23)cs1 (stereo not drawn)  0.0583 ± 0.02
2. COC1(NC(=O)C(C(=O)[O-])c2ccc(O)cc2)C(=O)N2C(C(=O)[O-])=C(CSc3nnnn3C)COC21.[Na+].[Na+] (stereo not drawn)  0.069 ± 0.017
3. C=C1c2cccc(O)c2C(=O)C2=C(O)C3(O)C(=O)C(C(N)=O)=C(O)C(N(C)C)C3C(O)C12.Cl (stereo not drawn)  0.0701 ± 0.026
4. Cn1nnnc1SCC1=C(C(=O)[O-])N2C(=O)C(NC(=O)C(O)c3ccccc3)C2SC1.[Na+] (stereo not drawn)  0.0762 ± 0.016
5. Nc1nc(/C(=N/O)C(=O)N[C@@H]2C(=O)N3C(C(=O)O)=C(/C=C4\CCN([C@@H]5CCNC5)C4=O)CS[C@H]23)ns1  0.0852 ± 0.03
6. CN(C)c1ccc(O)c2c1CC1CC3C(N(C)C)C(O)=C(C(N)=O)C(=O)C3(O)C(O)=C1C2=O.Cl (stereo not drawn)  0.0902 ± 0.0036
7. CCN1CCN(C(=O)NC(C(=O)NC2C(=O)N3C(C(=O)O)=C(CSc4nnnn4C)CSC23)c2ccc(O)cc2)C(=O)C1=O (stereo not drawn)  0.0994 ± 0.0088
8. Cc1cc(=O)c(C(=O)N[C@@H](C(=O)N[C@@H]2C(=O)N3C(C(=O)O)=C(CSc4nnnn4C)CS[C@H]23)c2ccc(O)cc2)c[nH]1  0.116 ± 0.018
9. CO/N=C(\C(=O)N[C@@H]1C(=O)N2C(C(=O)O)=C(CSc3nnnn3C)CS[C@H]12)c1csc(N)n1  0.157 ± 0.032
10. N[C@@H](C(=O)N[C@@H]1C(=O)N2C(C(=O)O)=C(Cl)CS[C@H]12)c1ccccc1  0.168 ± 0.067
11. CON=C(C(=O)NC1C(=O)N2C(C(=O)O)=C(C[N+]3(C)CCCC3)CSC12)c1csc(N)n1.[Cl-] (stereo not drawn)  0.222 ± 0.0031
12. CON=C(C(=O)NC1C(=O)N2C(C(=O)OCOC(=O)C(C)(C)C)=C(C=Cc3scnc3C)CSC12)c1csc(N)n1 (stereo not drawn)  0.253 ± 0.062
13. Cc1nnc(SCC2=C(C(=O)[O-])N3C(=O)C(NC(=O)Cn4cnnn4)C3SC2)s1.[Na+] (stereo not drawn)  0.255 ± 0.063
14. CCC=C(C(=O)NC1C(=O)N2C(C(=O)OCOC(=O)C(C)(C)C)=C(COC(N)=O)CSC12)c1csc(N)n1.Cl (stereo not drawn)  0.293 ± 0.18
15. C[C@H]1[C@H](NC(=O)/C(=N\OC(C)(C)C(=O)O)c2csc(N)n2)C(=O)N1S(=O)(=O)O  0.47 ± 0.14
16. CO/N=C(\C(=O)N[C@@H]1C(=O)N2C(C(=O)O)=C(C)CS[C@H]12)c1csc(N)n1  0.479 ± 0.18
17. COc1cc2c(cc1OC)C(=O)C(CC1CCN(Cc3ccccc3)CC1)C2.Cl (stereo not drawn)  0.486 ± 0.059
18. CC(O)C1C(=O)N2C(C(=O)O)=C(SC3CNC(C(=O)N(C)C)C3)C(C)C12 (stereo not drawn)  0.501 ± 0.29
19. NC(=O)N/N=C/c1ccc([N+](=O)[O-])o1  0.504 ± 0.021
20. CC1(C)S[C@@H]2[C@H](NC(=O)[C@H](NC(=O)N3CCNC3=O)c3ccccc3)C(=O)N2[C@H]1C(=O)O  0.579 ± 0.11
21. N[C@@H](C(=O)N[C@@H]1C(=O)N2C(C(=O)O)=C(Cl)CC[C@H]12)c1ccccc1  0.582 ± 0.21
22. CN1CCN(c2c(F)cc3c(=O)c(C(=O)O)cn4c3c2OCN4C)CC1  0.585 ± 0.19
23. CNC1C(OC2C(OC3C(O)C(O)C(NC(=N)N)C(O)C3NC(=N)N)OC(C)C2(O)CO)OC(CO)C(O)C1O.O=S(=O)(O)O (stereo not drawn)  0.635 ± 0.0086
24. CC(=O)On1cc(F)c(=O)[nH]c1=O  0.673 ± 0.096
25. CC[C@H]1OC(=O)C[C@@H](O)[C@H](C)[C@@H](O[C@@H]2O[C@H](C)C[C@H](N(C)C)[C@H]2O)[C@@H](CC=O)C[C@@H](C)C(=O)/C=C/[C@]2(C)O[C@H]2[C@@H]1C  0.673 ± 0.17
26. O=C(O)c1cn(C2CC2)c2cc(N3CCNCC3)c(F)cc2c1=O  0.705 ± 0.28
27. COc1cc(Cc2cnc(N)nc2N)cc(OC)c1OC  0.706 ± 0.023
28. NCCONC(=O)[C@@H]1CC[C@@H]2CN1C(=O)N2OS(=O)(=O)O  0.709 ± 0.27
29. CN(C)C1C(O)=C(C(N)=O)C(=O)C2(O)C(O)=C3C(=O)c4c(O)cccc4C(C)(O)C3CC12.Cl (stereo not drawn)  0.712 ± 0.038
30. CCn1cc(C(=O)O)c(=O)c2cc(F)c(N3CCNC(C)C3)c(F)c21.Cl (stereo not drawn)  0.728 ± 0.031
31. O=C1OC(=O)[C@H]2[C@@H]1[C@H]1CC[C@H]2O1  0.734 ± 0.16
32. Nc1c2ccccc2nc2ccccc12  0.74 ± 0.14
33. COc1ccc(Cc2cnc(N)nc2N)cc1OC  0.74 ± 0.026
34. CC(NCCCc1cccc(C(F)(F)F)c1)c1cccc2ccccc12.Cl (stereo not drawn)  0.749 ± 0.32
35. Cc1cn(C2CC(N=[N+]=[N-])C(CO)O2)c(=O)[nH]c1=O (stereo not drawn)  0.77 ± 0.043
36. CCOC(=O)OC(C)OC(=O)C1N2C(=O)C(NC(=O)C(N)c3ccccc3)C2SC1(C)C.Cl (stereo not drawn)  0.82 ± 0.1
37. NCC1OC(OC2C(N)CC(N)C(OC3OC(CO)C(O)C(N)C3O)C2O)C(N)CC1O (stereo not drawn)  0.82 ± 0.12
38. CC(N)O.Cc1cc(CC(C)CC(C)(C)C)n(O)c(=O)c1 (stereo not drawn)  0.844 ± 0.05
39. O=c1[nH]c(=O)n(C2CC(O)C(CO)O2)cc1F (stereo not drawn)  0.856 ± 0.064
